Test results as given in publication PMC4336329 (PLoS ONE, 2015).
Screen size: about 310,000 compounds; about 14,000 (4.5%) showed an effect of 50% or more. Effects have a minus sign here. The sample holds strong results, similar compounds and a random draw of the others, so the mix is not that of the screen.

The compounds below were run against human ether-à-go-go-related gene (hERG) potassium channel (human, UniProt Q12809) (assay: primary screen, population patch clamp on CHO cells stably expressing hERG; higher = less effect of the substance).
Chain of human ether-à-go-go-related gene (hERG) potassium channel (Q12809 whole entry, looked up): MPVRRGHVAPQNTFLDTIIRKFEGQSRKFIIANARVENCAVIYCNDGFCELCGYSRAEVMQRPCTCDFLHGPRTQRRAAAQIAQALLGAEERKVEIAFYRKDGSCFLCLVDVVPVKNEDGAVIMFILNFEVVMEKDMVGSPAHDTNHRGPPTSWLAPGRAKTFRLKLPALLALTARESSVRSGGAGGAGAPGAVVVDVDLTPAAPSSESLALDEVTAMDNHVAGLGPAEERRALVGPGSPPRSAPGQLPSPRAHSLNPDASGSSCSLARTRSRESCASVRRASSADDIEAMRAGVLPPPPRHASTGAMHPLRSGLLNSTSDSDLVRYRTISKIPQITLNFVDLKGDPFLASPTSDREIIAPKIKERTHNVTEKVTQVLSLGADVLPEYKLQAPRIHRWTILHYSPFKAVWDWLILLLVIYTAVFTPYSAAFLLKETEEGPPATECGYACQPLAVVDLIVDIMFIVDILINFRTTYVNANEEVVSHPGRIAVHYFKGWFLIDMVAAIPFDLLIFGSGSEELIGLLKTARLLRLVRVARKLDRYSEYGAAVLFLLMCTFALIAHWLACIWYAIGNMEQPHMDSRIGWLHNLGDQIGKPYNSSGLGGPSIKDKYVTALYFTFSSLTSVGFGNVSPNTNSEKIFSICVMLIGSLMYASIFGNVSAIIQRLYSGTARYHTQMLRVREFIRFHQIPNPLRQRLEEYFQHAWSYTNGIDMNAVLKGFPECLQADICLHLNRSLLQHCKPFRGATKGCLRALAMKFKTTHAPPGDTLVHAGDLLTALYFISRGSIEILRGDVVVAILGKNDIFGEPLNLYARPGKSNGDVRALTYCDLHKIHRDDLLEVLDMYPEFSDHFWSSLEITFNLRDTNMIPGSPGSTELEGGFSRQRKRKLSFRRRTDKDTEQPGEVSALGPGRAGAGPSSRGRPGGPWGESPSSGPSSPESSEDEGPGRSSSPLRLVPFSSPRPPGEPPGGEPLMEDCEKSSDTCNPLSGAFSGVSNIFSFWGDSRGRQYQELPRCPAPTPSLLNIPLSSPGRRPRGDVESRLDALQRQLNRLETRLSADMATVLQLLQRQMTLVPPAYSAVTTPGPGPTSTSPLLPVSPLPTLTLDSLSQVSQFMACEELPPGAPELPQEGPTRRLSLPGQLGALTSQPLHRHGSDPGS
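Further: peak tail current of the secondary pulse compared with the same well before compound.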

| SMILES | hERG current change (%, negative = inhibition) at 10uM |
| --- | --- |
| CCOC(=O)C1(Cc2ccc(Cl)cc2)CCN(Cc2ccon2)CC1 | -49.5% |
| CCCn1c(SCC(=O)NC2CCCCC2)nnc1-c1ccco1 | -20.3% |
| O=c1c2[nH]c3ccc(F)cc3c2ncn1CCN1CCOCC1 | -41.1% |
| O=C(N/N=C/c1cn(-c2ccccc2)nc1-c1cccs1)c1ccncc1 | -10.2% |
| CCc1ccc(NC(=O)C(=O)N/N=C(\C)CC(=O)NCCOC)cc1 | -2.99% |
| CC1CC1C(=O)OCC(=O)Nc1ccccc1Oc1ccccc1 (centres unmarked) | 13.9% |
| O=C(CSc1ncccn1)Nc1ccccc1 | 3.55% |
| CCOc1ccc2oc(C(=O)NCC(C)(C)CN(C)C)c(C)c2c1.Cl | -54.5% |
| N/C(Cc1ccccc1Sc1ccccc1)=N\O.O=C(O)/C=C\C(=O)O | -22.2% |
| NC(=O)c1sc2nc(-c3ccccc3)ccc2c1N | 18.7% |
| COc1ccc(CN2CCN(Cc3cc(=O)oc4cc(C)ccc34)CC2)c(OC)c1OC | -80.2% |
| COc1cc(NS(=O)(=O)c2cc3c(cc2C)NC(=O)CO3)cc(OC)c1 | -62.2% |
| Oc1cccc(-n2nnnc2SCc2ccccc2F)c1 | 7.33% |
| C(=C\c1ccccc1)/CN1CCN(c2ncnc3c2oc2ccccc23)CC1 | -53.7% |
| O=C(/C=C/c1ccc([N+](=O)[O-])cc1)N1CCN(S(=O)(=O)c2cccs2)CC1 | -18.7% |
| CCC(C)Sc1nnc(NC(=O)C2CCN(C(=O)c3ccco3)CC2)s1 (centres unmarked) | -57.2% |
| CN1CCC(=O)N([C@H](CO)c2ccccc2)CC1 | 3.76% |
| COc1ccc(-c2ncc(CN3CCN(CCC(C)C)C(CCO)C3)cn2)cc1 (centres unmarked) | -43.4% |
| COc1ccc(NC(=O)C2C3C=CC4(O3)C2C(=O)N(CCN2CCCCC2C)C4C(=O)NC2CCCC(C)C2C)cc1 (centres unmarked) | -22.4% |
| COc1cccc(Nc2ncnc3onc(-c4ccccc4OC)c23)c1 | -4.9% |
| Cc1cccc(Nc2nc(-c3ccccn3)cs2)n1 | 12.9% |
| CCCCC(CCC(=O)Nc1ccccc1C(=O)OCC)C(=O)O (centres unmarked) | -3.09% |

| SMILES | hERG current change (%, negative = inhibition) at 10uM |
| --- | --- |
| Cc1ccc(CNC(=O)CSc2ccsc2[N+](=O)[O-])cc1 | -4.87% |
| CN(CCNC(=O)C1CC(=O)N(c2ccc(F)c(Cl)c2)C1)Cc1ccccc1 (centres unmarked) | -52.5% |
| CCOC(=O)c1sc(=NC(=O)COc2ccc(Cl)cc2)n(C)c1C | 3.44% |
| COc1ccccc1NC(=O)c1cnc2c(-c3ccccc3)c(C)nn2c1C | 3.15% |
| COC(=O)CCC(=O)OC1(C)C(=O)C2=CN(CC3CC3)C(c3ccc(OC)cc3)=CC2=C(Br)C1=O (centres unmarked) | 4.74% |
| COc1cc2c(c(OC)c1OC)-c1c(cc3c(c1OC)OCO3)C1OC2[C@@H](C)[C@H]1C (some centres unmarked) | -4.76% |
| NC(=O)C1CCN(C2=C(NS(=O)(=O)c3ccc(Cl)cc3)C(=O)c3ccccc3C2=O)CC1 | -38.3% |
| Cl.O=C(CNC1=NCCC1)c1ccc(Cl)cc1 | -12.2% |
| Cc1ccc(CNC(=O)CSc2nc(N3CCCCC3)nc(N3CCCCC3)n2)cc1 | 7.64% |
| Cc1ccc(/C=C(/NC(=O)c2ccccc2)C(=O)NCCc2c[nH]c3ccccc23)o1 | -21.3% |
| O=C(c1nc2ccccn2c1CNCCCn1ncc2ccccc21)N1CCCC1 | -37.7% |
| COc1cc(C)ccc1OCCOCCN(C)Cc1ccccc1.O=C(O)C(=O)O | -32.8% |
| CN1CCN(c2oc(-c3ccccc3Cl)nc2S(=O)(=O)c2ccccc2)CC1 | -47.9% |
| Cc1sc2nc(-c3cccnc3)[nH]c(=O)c2c1-c1ccccc1 | -4.06% |
| Cc1ccc(C(=O)N/C(=C\c2cccs2)C(=O)NCCCn2ccnc2)cc1C | -61% |
| O=C(COc1ccccc1O)Nc1ccccc1Cl | -4.32% |
| CC1CCCN(C(=O)CCc2nnc(-c3ccc4c(c3)OCO4)o2)C1 (centres unmarked) | -4.43% |
| CN(CCCOc1ccccc1F)Cc1ccccc1.O=C(O)C(=O)O | -57.3% |
| O=C(c1ccc(Sc2ccc(F)cc2)c([N+](=O)[O-])c1)N1CCOCC1 | -18.5% |
| COCc1nnc(NC(=O)c2ccc(S(=O)(=O)N(CC(C)C)CC(C)C)cc2)o1 | -7.19% |
| COc1cc(N/C(N)=N/c2nc(C)cc(C)n2)c(OC)cc1Cl | -56.7% |
| CCn1c(CNC(=O)c2ccco2)nnc1SCC(=O)Nc1ccc(Br)cc1F | -54.8% |

| SMILES | hERG current change (%, negative = inhibition) at 10uM |
| --- | --- |
| CCOC(=O)c1ccc(N=c2sc(C(=O)OC)cc(=O)n2CCCN2CCOCC2)cc1.Cl | -16.9% |
| CN(Cc1ccccn1)Cc1nc(COc2ccccc2)no1 | -2.85% |
| CCOCCOC(=O)c1ccc(-n2cnc(C)n2)nc1 | 16.3% |
| CC(C(=O)NCc1cccnc1)N1C(=O)c2ccccc2C1=O (centres unmarked) | 17.4% |
| Cc1ccc(-c2nc(CS(=O)CC(=O)NCCCN3CCN(Cc4ccccc4)CC3)c(C)o2)cc1 (centres unmarked) | -38.2% |
| CC1CN(CC(=O)NC(C)c2ccccc2)CC(C)O1 (centres unmarked) | 9.23% |
| NNc1nc(-c2ccccc2Cl)nc2ccccc12 | 11.1% |
| Cc1ccccc1NC(=O)c1ccccc1O | 9.03% |
| O=S(=O)(c1cccc(-c2nnc(SC(F)F)n2-c2ccccc2)c1)N1CCCCC1 | -30.3% |
| O=C(Nc1ccc2snnc2c1)N1CCN(c2ccccc2)CC1 | -57.2% |
| CN(C)c1ccc(C(=O)/C=C/c2ccccc2)cc1 | 8.65% |
| COc1ccccc1CCN1CCCC(CN(C)C(=O)CCC(N)=O)C1 (centres unmarked) | 22.5% |
| Cc1ccccc1OC(C)C(=O)NC1CCCC1 (centres unmarked) | -2.63% |
| Cc1ccccc1NS(=O)(=O)c1ccc2c3c(cccc13)C(=O)N2C | -4.02% |
| CCOC(=O)C(=O)Nc1nc(-c2ccccc2)c(-c2ccccc2)o1 | -32.1% |
| CCC(C)(C)NC(=O)C(c1ccc(F)cc1)N(Cc1ccc(OC)cc1)C(=O)c1cnccn1 (centres unmarked) | -11.8% |
| O=C(CSc1nc2ncc(Br)cc2[nH]1)c1ccc([N+](=O)[O-])cc1 | -66.9% |
| COCCN(CC1CCCN(C2Cc3ccccc3C2)C1)C(=O)c1ccc(C(C)=O)cc1 (centres unmarked) | -78.6% |
| Nc1nc(N)nc(-c2cc(C(F)(F)F)ccc2Cl)n1 | 11.9% |
| CC(=O)Nc1cccc(C(=O)Nc2ccccc2C(=O)O)c1 | 7.39% |
| Cc1cccc(NC(=O)C2CCN(c3ncnc4c3nc3n4CCCCC3)CC2)n1 | -29.5% |
| O=C(/C=C/c1ccccc1Cl)c1ccccc(=O)c1O | -1.72% |

| SMILES | hERG current change (%, negative = inhibition) at 10uM |
| --- | --- |
| CCc1ccc(OCC(O)CN2CCC(CN3C(=O)c4cccc5cccc(c45)C3=O)CC2)cc1.Cl (centres unmarked) | -41.1% |
| CCCCN(C)C(=O)c1nc2ccccn2c1CNCCCn1nnc2ccccc21 | -38% |
| O=S(=O)(Nc1ccc2ccccc2c1)c1ccccc1 | 1.5% |
| Cn1c(CNC(=O)c2ccccc2F)nnc1SCC(=O)N1CCN(c2ccccc2)CC1 | -8.2% |
| COc1ccc(/C=C2\C(=O)c3ccccc3OC2c2ccccc2)cc1 (centres unmarked) | 7.66% |
| Cc1ccc(CN2CCC(CNS(=O)(=O)c3ccc(-c4ccc(=O)[nH]n4)s3)CC2)cc1 | -60.6% |
| Cc1cc(C)cc(Oc2ccc(-c3nnc(-c4ccccc4)o3)cc2[N+](=O)[O-])c1 | 7.94% |
| C=CCSc1nnc(-c2sc(-c3ccccc3)nc2C)n1C | -33.6% |
| Cc1ccc(NS(=O)(=O)c2ccc(Cl)c(C(=O)Nc3ccccc3-c3nc4ccccc4[nH]3)c2)cc1C | 17.2% |
| O=C(CSc1nc(O)c(C2CCCCC2)c(=O)[nH]1)Nc1ccc(F)cc1 | 22.4% |
| Cc1ccccc1OCC(O)CN1CCCCC1.Cl (centres unmarked) | 9.68% |
| CCOC(=O)C1CCN(C2=NC(=O)/C(=C/c3ccc(O)cc3)S2)CC1 | -67.1% |
| COCCCNC(=O)CSc1nc2c(sc3ccccc32)c(=O)n1CCCC(=O)NCC1CCCO1 (centres unmarked) | -14.4% |
| Clc1ccc(N=C2SCC3CCCCN23)cc1 (centres unmarked) | -18.3% |
| CCOC(=O)c1c(NC(=O)c2ccccc2C(=O)O)sc2c1CCC2 | -1.15% |
| O=C(NC1CCCCC1)C(c1ccccn1)N(C(=O)c1csnn1)c1ccccc1 (centres unmarked) | 1.6% |
| CCN1CCN(C(=O)c2ccccc2N(Cc2ccccc2)S(=O)(=O)c2ccc(C)cc2)CC1 | -53.2% |
| CCOC(=O)c1cc2c(=O)n3ccccc3nc2n(Cc2ccco2)c1=NC(=O)c1ccccc1OCC | -50% |
| CC(=O)c1ccc(OCc2cc(C(=O)NC3CCCCC3)no2)cc1 | 5.17% |
| COc1ccc(-c2cc(C(F)(F)F)n3ncc(C(=O)N(C)Cc4ccccc4)c3n2)cc1 | -17% |
